Among the data in PubChem BioAssay AID1508602 (The Scripps Research Institute Molecular Screening Center, 2020) are activation values, retold here.

Structures are written as SMILES. In all, about 650,000 compounds went through this assay and about 6,800 (1%) were called active. The sample holds actives, similar compounds and a random draw of the others, so the mix is not that of the screen. Rule as the data show it: active = activation above about 4.9%; inactive = the rest.

The target of this test is G-protein coupled receptor 151 (Homo sapiens) (UniProt Q8TDV0). Kind of test: activators of human GPR151, primary screen, cell-based, PathHunter beta-arrestin, luminescence (AID 1508602).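 Also: 0% = median of compound wells and 100% = cells with positive control.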 Conditions: PathHunter beta-arrestin GPR151 cells, at 11.2 µM, stronger effect = higher value.
Sequence of G-protein coupled receptor 151 (Homo sapiens) (Q8TDV0 whole entry, looked up): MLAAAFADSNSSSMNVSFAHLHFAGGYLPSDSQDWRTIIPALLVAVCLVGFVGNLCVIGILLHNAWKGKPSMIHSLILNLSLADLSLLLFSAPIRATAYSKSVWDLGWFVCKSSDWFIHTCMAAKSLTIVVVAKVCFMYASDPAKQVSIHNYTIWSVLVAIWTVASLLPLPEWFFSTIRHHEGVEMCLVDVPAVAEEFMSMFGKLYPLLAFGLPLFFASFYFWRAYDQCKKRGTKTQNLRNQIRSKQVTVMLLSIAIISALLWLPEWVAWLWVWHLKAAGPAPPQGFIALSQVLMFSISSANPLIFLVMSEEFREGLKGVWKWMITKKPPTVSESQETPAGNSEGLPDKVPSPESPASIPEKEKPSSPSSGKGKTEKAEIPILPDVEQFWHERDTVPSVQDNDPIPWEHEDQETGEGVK
Regarding `Cc1ccc(C)n1-c1ccc(C(=O)NCC(c2ccco2)N(C)C)cc1` (stereo unspecified), the activation was 0.754% (inactive). For the compound `O=C(Cn1c(=O)n(Cc2ccccc2)c(=O)c2ccccc21)c1ccccc1`, the activation is 5.03% (active). Under `CC(C)CC(=O)NC(=S)Nc1ccc(F)cc1F` stands 2.41% (inactive); under `CCOc1ccccc1CNCC(C)O` (stereo unspecified), -1.22% (inactive); under `CNC(=O)C(=O)Nc1cc(OC)ccc1OC`, -0.733% (inactive). As for `Nc1nnc(SCC(=O)OCC(=O)NCc2ccccc2)s1`, the activation was -1.05% (inactive).

For `CC(C(=O)NCCN1CCOCC1)n1c2ccccc2c2cn[nH]c(=O)c21` (stereo unspecified), the activation is 6.21% (active). Under `CN(Cc1cccc(C(F)(F)F)c1)C(=O)CC1C(=O)NCCN1Cc1ccccc1` (stereo unspecified) stands -0.0176% (inactive). The value for `Cc1cc(C)cc(OCC(=O)NNC(=O)c2cccc(Cl)c2)c1` was 0.56% (inactive); that for `CC[n+]1c(/C=C/c2ccc(N(C)C)cc2)oc2ccccc21` was -0.273% (inactive); that for `CC(C)N(C(=O)CN(C)S(=O)(=O)c1cc(Cl)ccc1Cl)C(C)C` was -0.725% (inactive).

Consider `CCCCNc1nc2c(c(=O)[nH]c(=O)n2C)n1CC(O)COC(C)C` (stereo unspecified), for which the activation was 0.097% (inactive). The value for `Cc1[nH]c2ccccc2c1C(=O)CN1CCN(c2ccccc2)CC1` was -0.808% (inactive); that for `COC(=O)CN(C)C(=O)CC1C(=O)NCCN1Cc1ccc(OC)c(OC)c1` (stereo unspecified) was -0.568% (inactive); that for `O=C(COc1ccc(S(=O)(=O)Nc2ccc(F)cc2)cc1)NC1CCCC1` was 1.64% (inactive).

In the case of `CC(C)(C)C(=O)CSc1nc2c(sc(=S)n2CCc2ccccc2)c(=O)n1Cc1ccco1`, the activation is -0.941% (inactive). The value for `COc1ccc(-c2cn3c(NC(=O)c4ccccc4)cnc3cn2)cc1` was -2.03% (inactive). For `O=C(CC1C(=O)NCCN1C(=O)c1ccc([N+](=O)[O-])cc1)Nc1cccc(Cl)c1` (stereo unspecified), the activation was 7.94% (active). In the case of `Cc1ccc(C)c(OCCOCCNCCN)c1C`, the activation was 0.982% (inactive).

Turning to `Cc1cccc(CN[C@H]2C[C@H]3C(=O)N[C@@H](CC(C)C)C(=O)N3C2)c1`, the activation was 1.59% (inactive). Under `Cc1cnc(CN(C)C(=O)CC2(c3ccccc3C)CC(=O)N(CCN(C)C)C2=O)[nH]1` (stereo unspecified) stands 1.18% (inactive); under `O=C1N[C@@H](COCc2ccccc2)C(=O)N2C[C@@H](NCc3ccsc3)C[C@@H]12`, 1.22% (inactive). `COc1cc(Nc2cc(N3CCN(c4ccc(F)cc4)CC3)c3noc4c3c2C(=O)c2ccccc2-4)cc(OC)c1OC`: the activation was 5.65% (active). Consider `Cn1c(=NC(=O)CN2C(=O)CCC2=O)sc2cc([N+](=O)[O-])ccc21`, for which the activation is 1.44% (inactive). The value for `COC(=O)C1(C)NC(c2ccccc2OC)C2C(=O)N(c3ccccc3)C(=O)C21` (stereo unspecified) was 5.08% (active); that for `COc1ccc(Cl)cc1/C=N/NC(=O)CNc1ccc(C)cc1` was 0.958% (inactive). The value for `CCN1C(=O)C(=Cc2ccc(N3CCCC3)cc2C)C(=O)N(CC)C1=S` was 2.62% (inactive). The value for `O=C1c2cccnc2C(=O)N1CCc1ccc(S(=O)(=O)N2CCCc3ccccc32)cc1` was -2.73% (inactive).

Regarding `CCN(CC)S(=O)(=O)c1ccc(N2CCCC2)c(NC(=O)c2ccc([N+](=O)[O-])o2)c1`, the activation was 5.27% (active). In the case of `O=c1[nH]c(=S)[nH]c(O)c1C=Nc1ccc(F)c(Cl)c1`, the activation is 5.26% (active). Under `O=C(N/N=C/c1ccccc1O)c1cc(-c2ccc(Cl)cc2)n[nH]1` stands -0.397% (inactive); under `CCOc1ccc(-c2ccc(SCC(=O)Nc3cc(C)on3)nn2)cc1`, 1.58% (inactive). The value for `COc1ccc(N2CCN(c3nc(Nc4ccc(C)c(Cl)c4)nc(N4CCCC4)n3)CC2)cc1` was -0.777% (inactive); that for `Cc1ccc(C(=O)Nc2ccc(O)c(-c3nc4ccccc4o3)c2)cc1` was 1.96% (inactive); that for `Cn1ccnc1SCc1cc(=O)c(OC(=O)c2c(F)cccc2F)co1` was 3.4% (inactive). Under `CCc1ccc(S(=O)(=O)NCCOc2cc(N3CCOCC3)ncn2)cc1` stands 5.88% (active); under `CC(C)CNC(=O)c1ccc(F)c(S(=O)(=O)N2CCOCC2)c1`, 1.07% (inactive). Consider `Cc1ccc(S(=O)(=O)N/N=C/c2ccc(N(C)C)c(Br)c2)cc1`, for which the activation is -1.16% (inactive). The value for `COc1ccc(C(=O)NNC(=O)c2cccc(Cl)c2)cc1OC` was 1.28% (inactive). Under `CN(C)c1cccc(Nc2cc(C(=O)Nc3ccc(N4CCOCC4)cc3)ccn2)c1` stands 5.03% (active); under `CCOc1ccc(C2C(C#N)=C(N)N(c3sc4c(c3C#N)CCCC4)C3=C2C(=O)CC(C)(C)C3)cc1` (stereo unspecified), -0.802% (inactive); under `O=c1c2c3c(sc2nc(SCc2cccc(Br)c2)n1-c1ccccc1)CCC3`, 0.0499% (inactive). Under `Cc1nc(NC(=O)CSc2nnc3c(C)cc4cc5c(cc4n23)OCCO5)sc1C` stands 0.827% (inactive).

Consider `COc1ccc(-c2nnc(SCC(=O)Nc3ccc(Br)cc3)nc2-c2ccc(OC)cc2)cc1`, for which the activation is 1.77% (inactive). Regarding `O=C(NCc1nc2ccccc2[nH]1)c1ccc2nc(-c3ccccc3)sc2c1`, the activation is -1.41% (inactive).

As to `C#CCN=Cc1c(O)n(CC)c(=S)n(CC)c1=O`, the activation is -0.872% (inactive). Under `COc1ccccc1C1CCCN1C(=O)C1CCN(c2nc(C)c3ccccc3n2)CC1` (stereo unspecified) stands 11.3% (active); under `S=C(NCc1ccccc1)NCc1nc2ccccc2[nH]1`, 1.09% (inactive); under `CC(NC(=O)C12CC3CC(CC(C3)C1)C2)c1ccccc1` (stereo unspecified), 1.54% (inactive). Consider `CC(C)NC(=O)c1sc(=S)n2c1[nH]c(=O)c1ccc(C(=O)NCCN(C)C)cc12`, for which the activation was 1.68% (inactive). The value for `COc1cc(-c2ncnn2-c2ccc(Cl)cc2)ccc1OCc1ccccc1` was -3.78% (inactive); that for `Cc1ccc2c(CNCc3ccccc3Cl)c(C(=O)O)n(Cc3ccccc3)c2c1` was 2.57% (inactive). The value for `CCOC(=O)c1[nH]c2ccc(OC)cc2c1NC(=S)N1CCN(c2ncccn2)CC1` was 2.39% (inactive). Under `Cc1ccccc1-c1nc(SCC(=O)NCCc2ccccc2)c2c(=O)n(C)c(=O)n(C)c2n1` stands -0.395% (inactive).

As to `Cn1nc2c(nc1=O)[nH]c1ccccc12`, the activation was -0.513% (inactive). The value for `COc1ccc(-c2nc3cc(Cl)ccc3c(=O)o2)cc1OC` was -0.243% (inactive). Under `CCC(C(=O)N1CCCCC1)n1c(C)c2cnn(-c3ccccc3)c(=O)c2c1C` (stereo unspecified) stands 5.32% (active); under `O=C(CN(CC1CCCO1)C(=O)CNS(=O)(=O)c1ccccc1)NC1CCCCC1` (stereo unspecified), 0.636% (inactive); under `Cc1nc(CNCc2ccc(OCC(O)CN(C)Cc3ccccc3)cc2)n[nH]1` (stereo unspecified), 0.224% (inactive).

Consider `COC(=O)c1ccccc1NC(=O)C1=CC(c2cccc(OC)c2)=NS(=O)(=O)N1C`, for which the activation is 2.65% (inactive).

As to `CC(C)C[C@@H]1NC(=O)[C@H]2CN(Cc3ccccc3Cl)CCN2C1=O`, the activation was 1.34% (inactive).

`O=C(Nc1ccc(-c2ccncc2)cn1)C1COc2ccccc2O1` (stereo unspecified): the activation is -2.03% (inactive). With `NC(=O)C1CCN(C(=O)c2ccc(C(F)(F)F)cc2)CC1`, the activation was -0.735% (inactive). On to `COCCN1C(=O)c2ccc(C(=O)Nc3ccc(C(=O)O)cc3)cc2C1=O`, for which the activation was -0.197% (inactive).

In the case of `CCCCCCOC(=O)c1cc(C(=O)OCCCCCC)c(C)nc1C`, the activation was 6.55% (active). Under `CCc1cc(C(=O)COc2ccc([N+](=O)[O-])cc2)c(O)cc1O` stands -0.273% (inactive). Consider `O=C(O)C1CC=C(Cl)CC1C(=O)Nc1cccc([N+](=O)[O-])c1` (stereo unspecified), for which the activation is -0.78% (inactive). The value for `COc1ccc(CCNc2nc(-c3ccccc3)nc3c2ncn3C2CCCCC2)cc1` was 0.405% (inactive); that for `Cc1ccc(N2C(=O)CC(N3CCN(C(c4ccccc4)c4ccccc4)CC3)C2=O)c(Br)c1` (stereo unspecified) was -0.0796% (inactive). The value for `O=C(CCc1nnc(CCCCc2ccccc2)o1)N1CCC(N2CCSCC2)CC1` was 7% (active); that for `OCCCNC(=S)Nc1ccccc1F` was 0.421% (inactive).
